High-throughput results as filed in PubChem.
LYPLA2 counter – LYPLA2 inhibitors, primary screen, counter-screen for PME1 inhibitor project, biochemical, fluorescence polarization, FP-Rh probe ABPP; 320,000 compounds, 0.38% hits; recombinant LYPLA2; inhibition, % at 5.9 µM; AID 2177, 2009;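 active = inhibition above the screen-wide mean plus 3 SD, limit set per campaign, cut at about 26% in these data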;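 note: 0% = LYPLA2 with DMSO and 100% = wells lacking LYPLA2 enzyme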
Target sequence (O95372 whole entry, looked up): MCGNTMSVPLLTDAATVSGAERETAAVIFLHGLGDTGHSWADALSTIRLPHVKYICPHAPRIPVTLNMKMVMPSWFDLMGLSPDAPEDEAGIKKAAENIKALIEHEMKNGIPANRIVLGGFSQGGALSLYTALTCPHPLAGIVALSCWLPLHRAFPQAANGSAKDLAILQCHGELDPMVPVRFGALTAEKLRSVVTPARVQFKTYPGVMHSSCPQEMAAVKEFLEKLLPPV
LANA-H2B inh – blockers of LANA interaction with H2A/H2B – biochemical, FP readout, HTS, primary screen; cell-free LANA-H2A/H2B peptide, fluorescence polarization; inhibition, % (concentration not given with the values); 320,000 compounds, 0.6% hits; in the data active = inhibition mostly above about 10%, no sharp cut-off; inactive = mostly below about 6.7%
LYPLA1 counter – LYPLA1 inhibitors, primary screen, counter-screen for PME1 inhibitor project, biochemical, fluorescence polarization, FP-Rh probe ABPP; Acyl-protein thioesterase 1 (Homo sapiens), O75608; recombinant LYPLA1; inhibition, % at 5.9 µM; 320,000 compounds, 0.16% hits;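 active = inhibition above the mean of all tested compounds plus 3 SD, set per campaign, cut at about 14% in these data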;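 note: inhibitors block serine hydrolase probe labeling of LYPLA1 so polarization falls; 0% = enzyme with DMSO and 100% = wells lacking LYPLA1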
Target sequence (O75608 whole entry, looked up): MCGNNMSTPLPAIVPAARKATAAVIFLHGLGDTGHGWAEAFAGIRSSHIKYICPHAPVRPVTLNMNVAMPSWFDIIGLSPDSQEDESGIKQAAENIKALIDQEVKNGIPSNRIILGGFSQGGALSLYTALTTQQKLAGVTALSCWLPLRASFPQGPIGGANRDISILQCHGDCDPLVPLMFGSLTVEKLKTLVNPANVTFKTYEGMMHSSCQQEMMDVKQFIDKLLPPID
EBNA-1 inh – EBNA-1 DNA-binding inhibitors, primary screen, biochemical, fluorescence polarization. inhibition, % at 14.8 µM. AID 1950, 2009. 300,000 compounds, 0.34% hits; in the data active = inhibition above about 28%
ZTA counter – ZTA (EBV) inhibition in EBNA-1 counter-screen | 320,000 compounds, 0.15% hits | inhibition, % at 11 µM | ZTA-DNA binding, fluorescence polarization | AID 2234; in the data active = inhibition above about 33%
Target sequence (P03206 whole entry, looked up): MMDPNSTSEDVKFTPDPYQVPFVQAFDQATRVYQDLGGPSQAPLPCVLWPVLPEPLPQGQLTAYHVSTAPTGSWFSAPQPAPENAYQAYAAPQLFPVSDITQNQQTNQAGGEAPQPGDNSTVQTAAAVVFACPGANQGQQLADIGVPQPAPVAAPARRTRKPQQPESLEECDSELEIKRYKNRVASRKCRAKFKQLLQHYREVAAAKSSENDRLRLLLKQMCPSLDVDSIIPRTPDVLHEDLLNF
EBNA-1 inh conf – EBNA-1 DNA-binding inhibitors, retest, confirmation, biochemical, fluorescence polarization, triplicate; shares compounds with EBNA-1 inh; Recombinant EBNA-1 DBD, Cy5-DNA fluorescence polarization; inhibition, % at 14.8 µM; 830 compounds, 35% hits; AID 2292, 2010;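 active = mean inhibition across replicates above a set limit taken from the earlier primary screen, cut at about 28% in these data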;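 note: plate controls were EBNA-1 protein with DMSO for no effect and wells lacking EBNA-1 for full effect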
ZTA counter trip – EBV Zta DNA binding inhibitors, counter-screen for EBNA-1 inhibitor project, biochemical, fluorescence polarization, triplicate. inhibition, % at 11.1 µM. AID 2328, 2010. Zta-ZRE DNA binding, Cy5 fluorescence polarization. shares compounds with EBNA-1 inh. 830 tested, under 10 active;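 active = mean inhibition over triplicates above a set limit taken from the primary EBNA-1 screen, cut at about 37% in these data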;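 note: purified full length Zta protein with Cy5 labeled ZRE DNA probe; 0% = Zta with DMSO and 100% = wells lacking Zta protein; inhibitors lower polarization by freeing the labeled DNA probe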
LYPLA1 confirm – LYPLA1 inhibitors, retest, confirmation, counter-screen for PME1 inhibitor project, biochemical, fluorescence polarization, FP-Rh probe ABPP. shares compounds with LYPLA1 counter. recombinant LYPLA1. inhibition, % at 5.9 µM. 480 compounds, 69% hits. AID 2233, 2010;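 active = mean inhibition across replicates above the hit cutoff set in the primary screen, cut at about 15% in these data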;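 note: loss of FP-Rh probe labeling of LYPLA1 seen as lower polarization; 0% = LYPLA1 with DMSO and 100% = wells lacking LYPLA1 enzyme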
LYPLA2 confirm – LYPLA2 inhibitors, retest, confirmation, counter-screen for PME1 inhibitor project, biochemical, fluorescence polarization, FP-Rh probe ABPP | shares compounds with LYPLA2 counter | recombinant LYPLA2 | inhibition, % at 5.9 µM | 1,100 compounds, 72% hits;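 active = mean inhibition across replicates above the hit cutoff set in the primary screen, cut at about 26% in these data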;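 note: blocked labeling of the enzyme by serine hydrolase FP-Rh probe lowers polarization; 0% = enzyme with DMSO and 100% = wells lacking LYPLA2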
LYPLA2 gel ABPP – LYPLA2 inhibitors in proteome, late-stage follow-up, gel-based competitive ABPP, fluorescence, assay provider. shares compounds with LYPLA2 counter. rhLYPLA2 in mouse brain proteome, gel ABPP FP-Rh. inhibition, % at 20 µM. 150 compounds, 30% hits. AID 652029, 2013;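 active = inhibition of LYPLA2 enzyme probe labeling above about 50%, limit read from the data; inactive = inhibition below that limit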;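 note: loss of FP-Rh probe labeling of the LYPLA2 gel band measured as band density; 0% = DMSO only control band and 100% = blank gel background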
An asterisk follows results filed as active; i = inactive; / = no result given; + = active, no number. The list is not random: actives were taken first. Their share in the collection is about 1.4%.

SMILES | LYPLA2 counter | LANA-H2B inh | LYPLA1 counter | EBNA-1 inh | ZTA counter | EBNA-1 inh conf | ZTA counter trip | others
Cc1ccc(S(=O)(=O)c2nnn3c2nc(NCCCN2CCCC2=O)c2ccccc23)cc1C | -13 | 5 | -4 | 11 | 13 | / | /
Cc1cccc(NC(=O)CN2C(=O)S/C(=C\c3cc(C)n(C)c3C)C2=O)c1 | 57* | -1 | -6 | 30* | 15 | 10 | -7 | LYPLA2 confirm=77*;LYPLA2 gel ABPP=60*
CCC(=O)N1CCN(c2ccc(NC(=S)NC(=O)c3ccc(OC)c([N+](=O)[O-])c3)cc2)CC1 | 63* | 1 | 56* | 0 | 1 | / | / | LYPLA1 confirm=70*;LYPLA2 confirm=81*
O=C(c1ccccc1F)N1CCN(S(=O)(=O)c2ccc(S(=O)(=O)N3CCCCCC3)cc2)CC1 | 1 | 1 | 3 | 31* | 3 | 33* | -6
COc1ccc(-n2nc(C(=O)NCC(=O)N3CCN(Cc4ccc5c(c4)OCO5)CC3)c3ccccc3c2=O)cc1OC | 74* | -3 | 50* | -5 | -11 | / | / | LYPLA1 confirm=63*;LYPLA2 confirm=82*
Cc1cc(O)ccc1N/C=C1\CCCC1=O | 15 | 2 | 19* | -5 | 6 | / | / | LYPLA1 confirm=3
O=C(CNC(=O)C1COc2ccccc2O1)Nc1ccc(F)c(F)c1 (stereo unspecified) | / | 4 | / | / | / | / | /
CC(C)c1ccc(S(=O)(=O)/N=C2\C=C(NS(=O)(=O)c3ccccc3)C(=O)c3ccccc32)cc1 | -19 | 3 | -13 | -4 | 4 | / | /
COc1ccc(C(=O)NC(=S)Nc2ccc(CN3CCOCC3)cc2)cc1Cl | 60* | 2 | 22* | 6 | 4 | / | / | LYPLA1 confirm=21*;LYPLA2 confirm=46*
COCCCNC(=O)c1c[nH]c2ccc(S(=O)(=O)N3CCC4(CC3)OCCO4)cc2c1=O | -2 | / | -4 | -2 | 11 | / | /
CCSc1ccc(/C(N)=N/OC(=O)c2cccs2)cn1 | 0 | -7 | -3 | 16 | -5 | / | /
CCOC(=O)CCCSc1nc2sc3c(c2c(=O)[nH]1)CCC3 | -3 | -1 | 0 | -7 | -4 | / | /
O=c1c2ccccc2nc(SCc2nc3ccccc3s2)n1Cc1ccco1 | -1 | -2 | -1 | 49* | -6 | 4 | 6
CC(=O)c1ccc(NC(=O)NC2CC(=O)N(c3ccc4c(c3)OCCO4)C2)cc1 (stereo unspecified) | 0 | -4 | 0 | 3 | 6 | / | /
CCOC(=O)CSc1nnc(CSc2nc3sc4c(c3c(=O)[nH]2)CCCC4)n1-c1ccccc1 | 77* | 2 | 16* | 0 | -24 | / | / | LYPLA1 confirm=15*;LYPLA2 confirm=80*
CCOC(=O)Nc1ccc2c(COC(=O)CNS(=O)(=O)c3cccc(Br)c3)cc(=O)oc2c1 | -44 | -1 | -26 | 7 | -3 | / | /
COc1ccc2oc(C(=O)Nc3ccccn3)c(C)c2c1 | -11 | 2 | -6 | 6 | -8 | / | /
O=C1C(=O)N(Cc2cccs2)c2ccccc21 | 2 | 1 | 0 | -17 | 0 | / | /
O=C(Nc1ccc2oc(-c3cccnc3)nc2c1)c1ccc2c(c1)OCCO2 | 47* | -2 | 21* | 41* | 4 | 0 | 13 | LYPLA1 confirm=53*;LYPLA2 confirm=49*
COc1cccc(N2CC(NS(=O)(=O)c3cccnc3)CC2=O)c1 (stereo unspecified) | 1 | 5 | 1 | 5 | 6 | / | /
O=C(COc1ccccc1)N=C1SC2CS(=O)(=O)CC2N1Cc1ccccc1 (stereo unspecified) | 3 | 0 | -1 | + | -15 | -4 | -2
O=C(c1ccccc1NS(=O)(=O)c1cccc([N+](=O)[O-])c1)N1CCCC1 | 1 | 7 | 2 | 12 | 14 | / | /
Cc1cc(N/N=C/c2c(O)ccc3ccccc23)nc(-c2ccccc2O)n1 | 46* | 1 | 4 | 49* | 12 | 21 | 1 | LYPLA2 confirm=-15
CCN(C[C@H]1N[C@@](CC)(C(=O)OC)[C@H]2C(=O)N(Cc3ccccc3)C(=O)[C@@H]12)S(=O)(=O)c1ccc(-c2ccccc2)cc1 | / | -1 | / | / | / | / | /
CCOc1ccc(C(C(=O)NCC2CCCO2)N(Cc2cccs2)C(=O)c2snc(C(N)=O)c2N)cc1 (stereo unspecified) | -5 | 8 | -1 | -11 | -12 | / | /
SMILES | LYPLA2 counter | LANA-H2B inh | LYPLA1 counter | EBNA-1 inh | ZTA counter | EBNA-1 inh conf | ZTA counter trip | others
Cc1cccc(C)c1NC(=O)C1CCCN1C(=O)NCc1ccccc1 (stereo unspecified) | 7 | -3 | 2 | -1 | 4 | / | /
CN(C)C(CNc1ccc(C(F)(F)F)cc1[N+](=O)[O-])c1ccccc1 (stereo unspecified) | 0 | -4 | 0 | -18 | -8 | / | /
CCC1CN(C(=O)N2CCC(C(=O)NCc3ccco3)CC2)c2cc(C)ccc2O1 (stereo unspecified) | -2 | 0 | 2 | 5 | -1 | / | /
COc1cc(C2C(C#N)=C(N)N(c3sc4c(c3C#N)CCCC4)C3=C2C(=O)CC(C)(C)C3)cc(OC)c1OC (stereo unspecified) | 0 | 4 | 0 | 108* | 18 | 36* | 0
C(=N\n1cnnc1)/c1ccc(OCc2cccc3ccccc23)cc1 | 52* | -8 | 16* | -3 | -10 | / | / | LYPLA1 confirm=20*;LYPLA2 confirm=39*
O=C1COc2ccc(C(=O)COC(=O)c3cc(S(=O)(=O)NCc4ccccc4)ccc3O)cc2N1 | -3 | -1 | 0 | 31* | 6 | 5 | -4
CC1CC(C)CN(S(=O)(=O)c2ccc3c(c2)CC(C)N3C(=O)C2CCC2)C1 (stereo unspecified) | 14 | -3 | 54* | -5 | -3 | / | / | LYPLA1 confirm=54*
O=C(CCCCCN1C(=O)c2cccc3cccc(c23)C1=O)N1CCOCC1 | 0 | 3 | -2 | -3 | 0 | / | /
COc1cc2ccccc2cc1C(=O)OCc1nc2ccsc2c(=O)[nH]1 | 3 | i | -3 | / | 13 | / | /
O=C(O)c1ccc2c(c1)C(=O)N(CCCCCCCN1C(=O)c3ccc(C(=O)O)cc3C1=O)C2=O | 47* | -2 | 69* | 2 | 3 | / | / | LYPLA1 confirm=73*;LYPLA2 confirm=48*
